In PubChem BioAssay (NCI):
This is part of a sample that, as a whole, favours compounds with a hit. Of some 83,000 tested, about 20% had one in any assay.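 Growth was measured after 48 h exposure to one concentration of compound in 96-well plates. Values under 10 count as active.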 A number with no mark means an inactive call. Calls of active or inactive are those of the source.

Experiments:
Test in all cases: NCI-60 one-dose screen, 48 h (100 = growth as untreated, 0 = no growth, -100 = all killed)
Conditions in all cases: 10 µM unless noted
T-47D breast = tested on: T-47D breast
BT-549 breast = tested on: BT-549 breast
MDA-MB-435 melanoma = tested on: MDA-MB-435 melanoma
SW-620 colon = tested on: SW-620 colon
MCF7 breast = tested on: MCF7 breast
HCT-116 colon = tested on: HCT-116 colon
HCC-2998 colon = tested on: HCC-2998 colon
KM12 colon = tested on: KM12 colon

COc1ccc(C(=O)N2c3ccccc3Sc3ccccc32)c(C(F)(F)F)c1
growth (T-47D breast): 52.3%
growth (BT-549 breast): 10.7%
growth (MDA-MB-435 melanoma): -25% (active)
growth (SW-620 colon): 24.7%
growth (MCF7 breast): 17%
growth (HCT-116 colon): 6.57% (active)
growth (HCC-2998 colon): 26%
growth (KM12 colon): 18%

CCCn1nc(C(=O)N(C)Cc2ccccc2)c2c1CCC(N1CCc3ccccc31)C2 (stereo not given)
growth (T-47D breast): 108%
growth (BT-549 breast): 94.8%
growth (MDA-MB-435 melanoma): 106%
growth (SW-620 colon): 104%
growth (MCF7 breast): 85.3%
growth (HCT-116 colon): 77.8%
growth (HCC-2998 colon): 116%
growth (KM12 colon): 106%

Cc1c(CC(=S)N2CCOCC2)nnn1-c1cccc(C(F)(F)F)c1
growth (T-47D breast): 103%
growth (BT-549 breast): 112%
growth (MDA-MB-435 melanoma): 103%
growth (SW-620 colon): 99.9%
growth (MCF7 breast): 104%
growth (HCT-116 colon): 102%
growth (HCC-2998 colon): 119%
growth (KM12 colon): 105%

Clc1c(Cl)[n+](Cc2ccc3ccccc3c2)cn1Cc1ccc2ccccc2c1
growth (T-47D breast): -3.8% (active)
growth (BT-549 breast): -69.5% (active)
growth (MDA-MB-435 melanoma): -31.4% (active)
growth (SW-620 colon): 34.4%
growth (MCF7 breast): 11.8%
growth (HCT-116 colon): 7.02% (active)
growth (HCC-2998 colon): 16%
growth (KM12 colon): -67.6% (active)

Cc1c(CN)cc(-c2ccc(Cl)cc2)n1-c1ccccc1
growth (T-47D breast): 52.5%
growth (BT-549 breast): 74.9%
growth (MDA-MB-435 melanoma): 97.1%
growth (SW-620 colon): 89.4%
growth (MCF7 breast): 75.1%
growth (HCT-116 colon): 67.3%
growth (HCC-2998 colon): 107%
growth (KM12 colon): 99.9%

N#Cc1cccc(C2C3=C(COC3=O)N(CCO)c3cc4c(cc32)CCC4)c1 (stereo not given)
growth (T-47D breast): 68.9%
growth (BT-549 breast): 33.5%
growth (MDA-MB-435 melanoma): -32.7% (active)
growth (SW-620 colon): 21.2%
growth (MCF7 breast): 23.2%
growth (HCT-116 colon): 8.71% (active)
growth (HCC-2998 colon): 12.7%
growth (KM12 colon): 11%

O=C1/C(=C/c2ccccc2F)CN(C(=O)C(Cl)Cl)C/C1=C\c1ccccc1F
growth (T-47D breast): -7.38% (active)
growth (BT-549 breast): -46.5% (active)
growth (MDA-MB-435 melanoma): -56.8% (active)
growth (SW-620 colon): -76.9% (active)
growth (MCF7 breast): -49% (active)
growth (HCT-116 colon): -90.3% (active)
growth (HCC-2998 colon): -76.9% (active)
growth (KM12 colon): -51.7% (active)

Cc1cc2c(cc1C)N(C(=O)CCl)CC(=O)N2
growth (T-47D breast): 15.6%
growth (BT-549 breast): 18.9%
growth (MDA-MB-435 melanoma): 54.9%
growth (SW-620 colon): -48.2% (active)
growth (MCF7 breast): 19.6%
growth (HCT-116 colon): -10.9% (active)
growth (HCC-2998 colon): 71.6%
growth (KM12 colon): 60.2%

O=S(=O)(Nc1cc(Sc2cccc3cccnc23)c(O)c2ccccc12)c1ccccc1
growth (T-47D breast): -26% (active)
growth (BT-549 breast): 31.4%
growth (MDA-MB-435 melanoma): 11.3%
growth (SW-620 colon): -67.8% (active)
growth (MCF7 breast): -54.6% (active)
growth (HCT-116 colon): -15.2% (active)
growth (HCC-2998 colon): 36.9%
growth (KM12 colon): 13.6%

COc1ccc2c(c1)CCc1[nH]nc(-c3cc(OC)c(OC)c(OC)c3)c1-2
growth (T-47D breast): 31.3%
growth (BT-549 breast): 5.42% (active)
growth (MDA-MB-435 melanoma): -30.3% (active)
growth (SW-620 colon): 20.4%
growth (MCF7 breast): 6.38% (active)
growth (HCT-116 colon): -3.02% (active)
growth (HCC-2998 colon): 5.58% (active)
growth (KM12 colon): 7.02% (active)

Ic1ccccc1I
growth (T-47D breast): 107%
growth (BT-549 breast): 115%
growth (MDA-MB-435 melanoma): 111%
growth (SW-620 colon): 108%
growth (MCF7 breast): 91.5%
growth (HCT-116 colon): 98.5%
growth (HCC-2998 colon): 98.2%
growth (KM12 colon): 104%

CCOC(=O)C(=CNc1cnc(Nc2ccc(N3CCOCC3)cc2)nc1Oc1ccc(OC)cc1)C(=O)OCC
growth (T-47D breast): 84.7%
growth (BT-549 breast): 77.3%
growth (MDA-MB-435 melanoma): 61.7%
growth (SW-620 colon): 46.8%
growth (MCF7 breast): 61.3%
growth (HCT-116 colon): 11.4%
growth (HCC-2998 colon): 91.7%
growth (KM12 colon): 76.8%

CC1(C)[C@@H](O[C@@H]2OC[C@@H](O[C@@H]3O[C@H](CO)[C@@H](O)[C@H](O)[C@H]3O[C@@H]3OC[C@@H](O)[C@H](O)[C@H]3O)[C@H](O)[C@H]2O[C@@H]2O[C@H](CO)[C@@H](O)[C@H](O)[C@H]2O)CC[C@]2(C)[C@H]3CC[C@]45OC[C@@]6(CC[C@](C)(C=O)C[C@H]64)[C@H](O)C[C@@]5(C)[C@]3(C)CC[C@@H]12
growth (T-47D breast): -55.7% (active)
growth (BT-549 breast): -94% (active)
growth (MDA-MB-435 melanoma): -83.8% (active)
growth (SW-620 colon): -58.4% (active)
growth (MCF7 breast): -59.6% (active)
growth (HCT-116 colon): -75.9% (active)
growth (HCC-2998 colon): -82.1% (active)
growth (KM12 colon): -62% (active)

Cc1ccc(-c2csc(N(C(=O)N3CCN(c4cc5c(cc4F)c(=O)c(C(=O)O)cn5C4CC4)CC3)c3ccccc3)n2)cc1
growth (T-47D breast): 13%
growth (BT-549 breast): -2.16% (active)
growth (MDA-MB-435 melanoma): 14.9%
growth (SW-620 colon): 19.1%
growth (MCF7 breast): 7.97% (active)
growth (HCT-116 colon): 6.17% (active)
growth (HCC-2998 colon): 13.1%
growth (KM12 colon): 4.3% (active)

O=C(/C=C/c1cccc(Cl)c1Cl)Nc1ncc(Cc2ccccc2Cl)s1
growth (T-47D breast): 43.8%
growth (BT-549 breast): 76.7%
growth (MDA-MB-435 melanoma): -46.5% (active)
growth (SW-620 colon): 27%
growth (MCF7 breast): 12.7%
growth (HCT-116 colon): 24.2%
growth (HCC-2998 colon): 76.3%
growth (KM12 colon): 28.8%
